High-throughput results (PubChem BioAssay)
The list is not random: actives were taken first. Their share in the collection is about 1.1%.
OPRM1-OPRD1 ag = OPRM1-OPRD1 heterodimerization agonism; cells, luminescence; P35372+P41143; hit rate 0.3% among 340,000; activation, % at 9.3 µM; in the data active = activation above about 18%
MOR-DOR inv ag = mu-delta opioid heterodimer inverse agonism | cell-based MOR-DOR heterodimer luminescence | P35372+P41143 | inhibition, % at 9.3 µM | hit rate 0.21% among 340,000; in the data active = inhibition above about 22%, passing the limit was not always enough
HTR5A ag ctr = counter-screen for OPRM1-OPRD1 agonists: human HTR5A agonism; P47898; HTR5A agonist assay, luminescence, cell-based; activation, % at 9.3 µM; hit rate 0.61% among 340,000; AID 504692; in the data active = activation mostly above about 9.5%, no sharp cut-off; inactive = mostly below about 7.6%
HTR5A inv ag = counter-screen for OPRM1-OPRD1 inverse agonists: human HTR5A inverse agonism | P47898 | HTR5A cell line, luminescence | inhibition, % at 9.3 µM | hit rate 0.083% among 340,000 | AID 504634; in the data active = inhibition mostly above about 23%, no sharp cut-off; inactive = mostly below about 18%
Hits are given with their value; - = inactive.

SMILES	OPRM1-OPRD1 ag	MOR-DOR inv ag	HTR5A ag ctr	HTR5A inv ag
COc1ccc(NC(=O)c2[nH]c(C)c(C(C)=O)c2C)cc1	-	-	12	-
O=C(Nc1ccc(N2CCN(C(=O)c3ccc(Cl)cc3)CC2)cc1)c1ccc(Br)o1	-	-	-	-
Cc1cccc2c1-c1sc(C(=O)Nc3cccnc3)cc1CO2	-	-	10.8	-
C=CCOc1ccccc1CN(C(=O)CCl)c1ccc2c(c1)OCO2	45.1	-	53.1	-
CC1CCCC(C)N1NC(=O)Cc1ccccc1 (configuration not stated)	-	-	9.7	-
Cc1nn(-c2ccccc2)c2nc(=O)n(-c3ccccc3)cc12	-	-	-	-
Cc1ccc(N(CC(=O)N/N=C/c2cc(C)n(-c3ccccc3)c2C)S(C)(=O)=O)c(C)c1	-	-	13	-
COc1ccc2nc(C)cc(N/N=C/c3ccc(F)cc3)c2c1	30.9	-	-	-
CN(C(=O)c1cccc(NC(=O)Cc2cccc(NC(=O)C3CCN(C(=O)c4ccccc4)CC3)c2)c1)C1CC1	-	-	9.1	-
CC(C)(C)OC(=O)N1CCC[C@H]1C(=O)Nc1ccc(C#N)cc1	-	-	9.6	-
Cc1c(Cl)cccc1NC(=S)NCC1COc2ccccc2O1 (configuration not stated)	-	-	-	-
Cc1ccc(C(=O)N/N=C/c2cc(Br)ccc2O)cn1	-	-	10.3	-
Cc1nc(=O)c(-c2ccccc2)c(C)n1-c1ccccc1	-	-	-	-
Cc1cc(C)n(-c2nc(Nc3ccccc3)nc(-n3nc(C)cc3C)n2)n1	-	-	-	-
O=C(NNC(=O)c1ccccc1-c1ccccc1C(=O)O)c1ccccc1	-	-	-	-
CCCC1CCC(=NNS(=O)(=O)c2ccc(C)c([N+](=O)[O-])c2)CC1 (configuration not stated)	-	-	13	-
CC1(C)CC(N=c2cc(-c3ccccc3)oc3ccc(Cl)cc23)CC(C)(C)N1	-	-	14	-
NC1=NC(=O)C(CC(=O)NCc2ccccc2)S1 (configuration not stated)	-	-	-	-
O=C(c1ccc2c(c1)OCO2)C1CCCN(Cc2ccccc2OC(F)F)C1 (configuration not stated)	-	-	13	-
Cc1cc(/C=C2\SC(=O)N(C)C2=O)c(C)n1-c1ccc(O)cc1	-	-	-	-
COc1ccc(-c2cc(C(=O)N3CCCC(C(F)(F)F)C3)c3ccccc3n2)cc1OC (configuration not stated)	-	-	-	-
Cc1cc(-c2ccccc2)nc(N/N=C/c2ccc(O)cc2)n1	-	-	-	-
CCCC(=O)C1=C(O)C(C(=O)OC)C(C)(C)CC1=Nc1ccccc1 (configuration not stated)	-	-	-	-
CC1(C)CC(=O)c2cc3c(N)c(C(=O)NCc4ccccc4)sc3nc2C1	-	-	11	-
CCOc1ccc(N2CC(C(=O)Nc3ccncc3)CC2=O)cc1 (configuration not stated)	-	-	-	-
SMILES	OPRM1-OPRD1 ag	MOR-DOR inv ag	HTR5A ag ctr	HTR5A inv ag
Cc1cccc(OCC(=O)NCC(=O)N/N=C/c2ccccc2)c1	-	-	10.0	-
O=C1N[C@@H](Cc2ccccc2)COC(=O)[C@@H](Cc2ccc(F)cc2)CC/C=C/C[C@H]1CC(=O)N(CCO)Cc1ccccc1	-	-	-	-
Cc1cc([N+](=O)[O-])ccc1NC(=O)c1csc(C)c1C	-	-	13.3	-
CCCn1ncc(CN2CCC(n3nccc3NC(=O)c3ccccc3OC)CC2)c1C	-	-	-	-
Cc1c(C(=O)NC2CCCCC2)sc2ncnc(N3CCN(c4ccccc4)CC3)c12	-	-	11.3	-
O=C(Oc1ccc(C(=S)N2CCOCC2)cc1)c1ccc([N+](=O)[O-])cc1[N+](=O)[O-]	-	-	-	-
CC(C)(C)C(=O)N1CCC(O)(CS(=O)(=O)Cc2ccc(Cl)cc2)CC1	-	-	12.3	-
O=C(Nc1ccccc1F)C(c1ccccc1)c1ccccc1	-	-	-	-
CC(C)C[C@@H](CO)N1CCN(CCc2ccccc2)CCC1=O	-	-	-	-
O=C(NC1CCCC(C(F)(F)F)C1)c1ccc([N+](=O)[O-])o1 (configuration not stated)	-	-	14.3	-
CCCNC(=S)N1CCN(Cc2ccc3c(c2)OCO3)CC1	-	-	12	-
Cc1cccc2c1N(C)C(=O)C2=O	-	-	-	-
O=C(COC(=O)c1ccc(Br)cc1)NCc1ccccc1	-	-	-	-
